TDP1 cell noCPT: qHTS for Inhibitors of human tyrosyl-DNA phosphodiesterase 1 (TDP1): qHTS in cells in absence of CPT | DT40 Tdp1-/- hTDP1 cells, no CPT, ATP luminescence, 48 h | Potency, µM (titrated, usually from 46.2 µM), for the others: at the highest dose activity change, negative = growth inhibition, hits mostly inhibitors | 420,000 tested, 15% active | AID 686978, 2013; further: potency means the concentration at half of the fitted maximal effect; nearly all actives have a fitted effect of over 55% in size
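Seeded 400 DT40-hTDP1 cells/well (vehicle DMSO, no 20 nM CPT); pinned compounds; ≥48 hr at 37 °C; CellTiter-Glo luminescence as viability measure.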
ELG1 DNA repair: qHTS screen for small molecules that inhibit ELG1-dependent DNA repair in human embryonic kidney (HEK293T) cells expressing luciferase-tagged ELG1; HEK293T ELG1-luciferase reporter, luminescence, 16 h; DNA damage induced by 5-fluorouridine; Potency, µM (titrated, usually from 46.1 µM), for inactives: top-dose activity change, negative = inhibition, actives largely listed as inhibitors; 330,000 tested, 2.3% active; AID 504467, 2011; further: potency means the concentration at half of the fitted maximal effect; nearly all actives have a fitted effect of over 55% in size
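Step one: seed 2,000 cells per well. Step two: pin-transfer compound or DMSO alongside 5-fluorouridine. Step three: incubate 16 hr, 37 °C, 5% CO2. Step four: add ONE-Glo, wait 30 min, read luminescence.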
HT1080 IDH1KD tx: qHTS for induction of synthetic lethality in tumor cells producing 2HG: qHTS for the HT-1080-IDH1KD cell line; 360,000 tested, 2% active; Potency, µM (doses to about 46.1 µM), for the others: at the highest dose activity, negative = toxicity, most hits filed as cytotoxic; HT-1080 IDH1 knockdown viability, ATP luminescence, 48 h;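 further: potency means the concentration at half of the fitted maximal effect; 0% = DMSO wells and -100% = cell-free medium wells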
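Viability of IDH1-knockdown HT-1080 fibrosarcoma cells was assessed by CellTiter-Glo after 48 h at 37 °C with titrated compound; concentration-effect curves were classified by fit quality and response size.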
IL-1B inflam inh: qHTS for Inhibitors of Inflammasome Signaling: IL-1-beta AlphaLISA Primary Screen; 360,000 tested, 4.7% active; activity change, % at 57.5 µM; THP-1 LPS/ATP IL-1B secretion, AlphaLISA, 16 h; hits give low values; in the data active means activity change below about -50%; inconclusive means mostly about -30% to -49%
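Secreted IL-1B measured by AlphaLISA bead assay after 16 h compound exposure of THP-1 cells; compounds (final up to 57.5 uM) added 1 h before LPS (250 ng/mL) and ATP (1.25 mM) stimulation; lower signal means less secretion.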
HT1080NT lethal: qHTS for induction of synthetic lethality in tumor cells producing 2HG: qHTS for the HT-1080-NT fibrosarcoma cell line | HT-1080-NT fibrosarcoma viability, CellTiter-Glo ATP luminescence, 48 h | Potency, µM (doses to about 46.1 µM), for inactives: at the top dose activity, negative = less viability, usual class: cytotoxic | 360,000 tested, 1.6% active | AID 686970, 2013;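 further: NT is the 2HG producing partner of a matched IDH1 knockdown line; potency means the concentration at half of the fitted maximal effect; 0% = DMSO-treated cells and -100% = media-only wells without cells; nearly all actives have a fitted effect of over 55% in size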
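Read-out is CellTiter-Glo luminescence after 10 minutes at room temperature, following 48 hours' compound treatment of HT-1080-NT cells (750 cells/well, RPMI, 5% FBS, 37 degrees C).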
TDP1 cell CPT: qHTS for Inhibitors of human tyrosyl-DNA phosphodiesterase 1 (TDP1): qHTS in cells in presence of CPT; chicken DT40 Tdp1-/-;hTDP1 cells + 20 nM CPT, ATP luminescence, 48 h; Potency, µM (titrated, usually from 46.2 µM), inactives show top-dose activity change, negative = growth inhibition, actives largely listed as inhibitors; 420,000 tested, 12% active; AID 686979, 2013; further: potency means the concentration at half of the fitted maximal effect; nearly all actives have a fitted effect of over 55% in size
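Cell growth measured by CellTiter-Glo luminescence after a minimum 48 h, 37 C compound exposure with 20 nM CPT in Tdp1-knockout DT40 cells stably expressing hTDP1, seeded 400/well; qHTS titration format.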
Starred values were filed as active, the others as inactive; ? = inconclusive; / = no result given; [ ] = another dose, or the depositor's remark. Compounds with a hit are over-represented: about 19% of the library has one in this group of screens. Unless noted, the call rests on the fitted dose curve; in most records, active means well fitted curve in the direction sought with a large enough effect; inconclusive means small, poorly fitted or top-dose-only effect, or another doubt; inactive means no such curve, though single readings can be large; an effect the other way counts as inactive or inconclusive. Unless noted, on the % scale 0 is the no-effect control and ±100 the full control effect.

SMILES	TDP1 cell noCPT	ELG1 DNA repair	HT1080 IDH1KD tx	IL-1B inflam inh	HT1080NT lethal	TDP1 cell CPT
CCCCn1c(N)c(N(CC(C)C)C(=O)C(C)SCc2nc3sc(C)c(C)c3c(=O)[nH]2)c(=O)[nH]c1=O (stereo not given)	?	-2%	0%	12	0%	-9%
COc1ccccc1N1CCN(C(=O)CSc2nc3ccccc3nc2Cc2ccccc2)CC1	23µM*	/	/	/	/	23µM*
CC(/C=N\NC(=O)CN1CCN(S(=O)(=O)c2ccc(C)cc2)CC1)=C\c1ccccc1	?	-15%	-19%	-19	-20%	?
CC(C)(C)NC(=O)C(c1ccco1)N(C(=O)Cn1nnc(-c2ccc(F)cc2)n1)c1ccccc1 (stereo not given)	?	/	-13%	0	5%	?
Cc1ccc(NC(=O)COC(=O)C2CC2(Cl)Cl)cc1C (stereo not given)	?	12%	0%	6	13%	-30%
COc1ccc(-c2nn(C)c3sc(C(=O)Nc4cc(OC)c(OC)c(OC)c4)cc23)cc1OC	6.5µM*	/	/	/	/	18µM*
O=C(CN1CCN(c2ccccc2O)CC1)Nc1ccc2c(c1)CCC2	?	2%	0%	-3	1%	14%
COCCNc1nc(Oc2ccc(CC(=O)OC)cc2)c2sc(-c3ccccc3)cc2n1	18µM*	/	-15%	4	-3%	?
O=C(COCc1cc(-c2ccc3c(c2)OCO3)on1)Nc1cccnc1	?	?	5.8µM*	-4	6.5µM*	?
O=S(=O)(NN=C1CCCCCCC1)c1ccccc1	-24%	/	-1%	23	-2%	-24%
COc1ccc(C(=O)Oc2c(Sc3ccc(Cl)cc3)c(C)nn2C(C)(C)C)cc1OC	?	/	/	/	/	23µM*
CC(C)C[C@H](NC(=O)c1nc[nH]c1C(=O)N1CCN(c2ccccc2)CC1)C(=O)OC(C)(C)C	?	21%	-7%	-25	-18%	21µM*
O=Cc1cc(Br)c(OC(=O)N2CCOCC2)c(Br)c1	-11%	-3%	-2%	13	2%	?
Cc1cccc(C(=O)Nc2nnc(S(=O)(=O)N(C)c3ccccc3C)s2)c1	-27%	/	/	/	/	-18%
O=C(CSc1nc2ccc(NC(=O)CSc3nnnn3-c3ccccc3)cc2s1)Nc1ccccc1	?	?	?	10	?	16µM*
CN(CC(=O)NC(=O)NCc1ccccc1)Cc1ccc(Cl)c(Cl)c1	29µM*	-1%	0%	6	0%	21µM*
Cc1nc2ccccn2c1C(=O)CSc1ccccc1Cl	16µM*	-12%	-25%	-21	-7%	16µM*
O=c1[nH]nc(Cc2ccccc2)c2ccccc12	-28%	29%	-5%	15	-7%	7.3µM*
CC(C)(C)NS(=O)(=O)c1cc(C(=O)Nc2sccc2C#N)ccc1Cl	12µM*	-23%	?	4	?	16µM*
O=C(NCc1ccc(F)cc1)c1cccnc1C(=O)O	-5%	3%	17%	24	16%	45%
CC(c1ccccc1)N(C)C(=O)CSc1nnc(C2CC2)n1C1CC1 (stereo not given)	21%	12%	14%	-3	9%	3%
CCOC(=O)c1c(NC(=O)C(C)S(=O)(=O)c2cn(CC)c3ccccc23)sc2c1CCCC2 (stereo not given)	6.5µM*	-15%	-6%	-14	4%	?
CC(=O)c1ccc(NC(=O)c2cnc(N3CCCC3)nc2C)cc1	?	/	/	/	/	-18%
CN(c1cccc(NC(=O)CCSc2ccccc2)c1)S(C)(=O)=O	-27%	-10%	17%	24	0%	-22%
Cc1ccc(-c2ccnc(-n3ncc(C(=O)NCCN4CCOCC4)c3C3CC3)n2)o1	-24%	/	/	/	/	21µM*
SMILES	TDP1 cell noCPT	ELG1 DNA repair	HT1080 IDH1KD tx	IL-1B inflam inh	HT1080NT lethal	TDP1 cell CPT
CCOC(=O)C(CC)Sc1ncnc2c1c(-c1ccccc1)cn2-c1ccc(OC)cc1 (stereo not given)	21µM*	/	/	/	/	?
Cc1ccccc1S(=O)(=O)N1CCN(c2nc(-c3cccs3)nc3ccccc23)CC1	?	/	23%	/	17%	?
CCOc1ccc(C(=O)N/N=C(/C)C2C(=O)c3ccccc3C2=O)cc1	0.65µM*	?	-12%	32	-12%	0.58µM*
COc1cc(OC)c(NC(=O)CC(C)S(=O)(=O)c2ccc3c(c2)NC(=O)CO3)cc1Cl (stereo not given)	-7%	/	/	/	/	13%
CC(NC(=O)c1cccc(Nc2nc3ccccc3n3nnnc23)c1)c1ccccc1 (stereo not given)	7.3µM*	/	/	/	/	9.2µM*
Nc1nonc1C(=O)NCCNCc1cc(Br)ccc1OCc1ccccc1F	21µM*	?	-14%	-56*	-11%	21µM*
CC(C)(C)c1ccc(-c2n[nH]c(=S)n2Cc2ccccc2)cc1	12µM*	0%	?	-16	?	?
CCc1nnc(NS(=O)(=O)c2ccc(NC(=S)NC(=O)/C=C/c3ccccc3)cc2)s1	-18%	?	-1%	-6	3%	17%
CCN(CC)c1nc(C(N)=O)cc(-c2ccccc2)n1	-19%	?	?	-73*	-24%	-5%
Cc1cc(C(=O)CSc2nnnn2-c2ccccc2)c(C)n1CC1CCCO1 (stereo not given)	?	?	11%	21	12%	-22%
CCn1cc(C(=O)NCCc2ccccc2)c(=O)c2cc(S(=O)(=O)N3CCc4ccccc4C3)ccc21	21µM*	/	/	/	/	?
COc1ccc(-n2c(=O)c(-c3ccc(Cl)cc3)nc3cnc(N4CCNCC4)nc32)cc1	12µM*	/	/	/	/	5.2µM*
CNS(=O)(=O)c1cn(CC(=O)N2CCN(c3ccccc3F)CC2)cc1S(=O)(=O)NC	-25%	/	/	/	/	-4%
